Some of the results follow. A number with no mark means an inactive call.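 How the source made its calls: active means mean activation over three repeats above the cutoff from the earlier oxytocin receptor agonist screen (cut at about 20% in these data); inactive means the rest.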
Biological target: Oxytocin receptor (Homo sapiens) (UniProt P30559)
Assay: human OXTR agonists, counter-screen for V1R agonist project, fluorescence, CHO-OTR cells, triplicate (AID 434969);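 further: peak over minimum fluorescence ratio within a 100 second FLIPR read; 0% = DMSO only wells and 100% = oxytocin high control wells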
Settings: Fluo-8 calcium fluorescence, at 3 µM, stronger effect = higher value

Sequence of Oxytocin receptor (Homo sapiens) (P30559 whole entry, looked up): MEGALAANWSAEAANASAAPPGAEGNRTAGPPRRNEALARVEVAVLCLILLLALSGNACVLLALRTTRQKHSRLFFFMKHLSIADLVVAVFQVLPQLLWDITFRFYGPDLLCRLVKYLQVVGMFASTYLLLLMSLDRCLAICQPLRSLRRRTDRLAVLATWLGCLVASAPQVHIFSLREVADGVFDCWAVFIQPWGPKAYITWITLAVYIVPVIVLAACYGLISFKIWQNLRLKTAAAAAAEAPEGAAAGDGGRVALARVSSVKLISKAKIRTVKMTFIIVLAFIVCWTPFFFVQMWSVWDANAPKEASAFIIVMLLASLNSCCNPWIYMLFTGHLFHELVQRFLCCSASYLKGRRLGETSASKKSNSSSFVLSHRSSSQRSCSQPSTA

SMILES	activation
CCN(CC)c1ccc2cc(C(N)=O)/c(=N\NC(=O)c3ccncc3)oc2c1	15.6%
O=C(c1ccccc1)c1ccc(OCC(O)CN2CCCC2)cc1 (stereo not drawn)	2.06%
CCN(CC)c1ccc(/C=N/NC(=O)c2cnccn2)c(O)c1	9.1%
Cc1cc(C)c(/C=C2\C(=O)Nc3ccccc32)[nH]1	16.6%
CC1(C)S[C@@H]2[C@H](N=CN3CCCCCC3)C(=O)N2[C@H]1C(=O)O	0.49%
O=c1c2cc(Br)ccc2nc(-c2cccc(Cl)c2)n1O	15.4%
O=C(CN1CCN(c2cccc(Cl)c2)CC1)Nc1ccc(S(=O)(=O)N2CCOCC2)cc1	5.65%
Fc1cccc(Cl)c1COc1ccc(-c2nnco2)cc1	-0.58%
